AddAB inh = less growth of phage-infected E. coli with AddAB; actives 0.29% (n = 330,000); E. coli expressing H. pylori AddAB, absorbance growth; AID 435030; inhibition, % at 11.9 µM; in the data active = inhibition above about 12%
phage Ecoli inh = E. coli growth loss with phage present | growth absorbance | AID 651602 | actives 0.26% (n = 360,000) | inhibition, % at 11.9 µM; in the data active = inhibition above about 11%
Tat export inh = blocks Tat-dependent protein export in E. coli | E. coli MC4100 TorA-mCherry Tat export, fluorescence | inhibition, % at 10 µM | actives 0.036% (n = 340,000) | AID 488895;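 active = mean replicate inhibition at least 50% and at least half of replicates individually reaching 50%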;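 note: exported cargo escapes ClpAP degradation while cytoplasmic cargo is degraded and loses fluorescence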
E coli growth-1 = reduces bacterial viability in AddAB counter-screen; inhibition, % at 11.9 µM; AID 449728; E. coli V3065 growth, OD600 absorbance, 18 h; actives 0.27% (n = 330,000);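 active = inhibition above the campaign's mean inhibition across all tested compounds plus 3 SD, cut at about 9.9% in these data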;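 note: uninfected addAB+ strain grown without phage in ampicillin broth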
E coli growth-2 = blocks Escherichia coli growth. OD600 absorbance (test concentration not listed). actives 0.21% (n = 330,000). OD600, 23 h; hits give low values. AID 1053175;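 active = OD600 absorbance below the run mean of sample wells minus 3.6 SD, in any replicate, cut at about 0.56 in these data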
AddAB confirm = growth loss of T4-infected E. coli expressing H. pylori AddAB, confirmed | shares compounds with AddAB inh | E. coli V3065 expressing H. pylori AddAB, T4 phage, OD; T4 phage with gene 2 nonsense mutations | inhibition, % at 11.9 µM | actives 64% (n = 880) | AID 488942;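 active = mean inhibition above a set limit taken from the earlier primary screen, cut at about 13% in these data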;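 note: higher means less bacterial growth since AddAB block lets phage replicate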
RecBCD counter = AddAB counter-screen: growth loss of RecBCD+ E. coli infected with mutant T4 phage | shares compounds with AddAB inh | actives 73% (n = 880) | inhibition, % at 11.9 µM | E. coli V66 + mutant T4 phage, OD growth | AID 488955;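 active = mean inhibition above the mean of solvent-only control wells plus 3 SD, cut at about 4% in these data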;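 note: optical density read after an 18 h incubation at 37 °C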
bact viab count = reduces bacterial viability, AddAB inhibitor counter-screen; actives 35% (n = 880); shares compounds with AddAB inh; inhibition, % at 11.9 µM; absorbance (AddAB counterscreen); in the data active = inhibition above about 25%
RecBCD conf = confirmation: growth loss of phage-infected RecBCD+ E. coli (RecBCD inhibitor screen). shares compounds with phage Ecoli inh. E. coli V66 + T4 2- phage, growth OD. inhibition, % at 11.9 µM. actives 45% (n = 890). AID 651982;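 active = mean inhibition over triplicates exceeding the hit threshold derived in the original primary screen, cut at about 11% in these data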
Ecoli viability = bacterial viability inhibition counter-screen for RecBCD; inhibition, % at 11.9 µM; E. coli viability, absorbance (OD) growth; actives 29% (n = 890); AID 651983; shares compounds with phage Ecoli inh; in the data active = inhibition above about 20%;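 note: E. coli strain V66 grown with compound alone and no phage infection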
AddAB phage OD = growth loss of phage-infected AddAB E. coli, RecBCD counter-screen; E. coli expressing H. pylori AddAB + T4 phage, OD growth; gene 2 mutant T4, recBCD-deleted host; inhibition, % at 11.9 µM; actives 45% (n = 890); shares compounds with phage Ecoli inh; AID 651984;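 active = mean inhibition above the solvent-only control wells' mean plus 3 SD, cut at about 22% in these data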;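 note: higher means less bacterial growth from phage killing when AddAB is blocked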
Each line names hits and unclear results; the compound was inactive in the other large screens (follow-up assays come after a bar, where shown). Shown are actives, neighbours in structure and some others; about 0.5% of the full set was active somewhere.

CCN(CC)C(=O)c1[nH]cnc1C(=O)NC(C)C(=O)OCc1ccccc1 (configuration not stated)	none (no result: AddAB inh, phage Ecoli inh, Tat export inh, E coli growth-1)
CCN1CCN(c2cc3c(cc2F)c(=O)c(C(=O)O)cn3C2CC2)CC1	AddAB inh 99, phage Ecoli inh 102, Tat export inh 146, E coli growth-1 100, E coli growth-2 0.064 | AddAB confirm 99 | RecBCD counter 100 | bact viab count 99 | RecBCD conf 102 | Ecoli viability 104 | AddAB phage OD 103
CCC(=O)Nc1cccc(C2=NOC3(C2)CC(C(N)=O)N(C(=O)c2ccccc2C(=O)c2ccccc2)C3)c1 (configuration not stated)	none (no result: AddAB inh, phage Ecoli inh, Tat export inh, E coli growth-1)
O=C(NCc1ccccc1)C1CCN(S(=O)(=O)c2cccc3cccnc23)CC1	none
Cc1cc(C)c2c(N=NN(C)C)[nH]nc2n1	AddAB inh 39, phage Ecoli inh 14, E coli growth-1 78 | AddAB confirm 97 | RecBCD counter 8.6 | bact viab count 54 | RecBCD conf 12 | Ecoli viability inactive | AddAB phage OD 70
O=c1cc(-c2ccccc2)cc(-c2ccccc2)n1O	AddAB inh 17, phage Ecoli inh 19, E coli growth-1 21, E coli growth-2 0.43 | AddAB confirm inactive | RecBCD counter 15 | bact viab count inactive | RecBCD conf inactive | Ecoli viability inactive | AddAB phage OD inactive
O=C(Nc1cc(Cl)ccc1-n1cncn1)c1ccc([N+](=O)[O-])o1	AddAB inh 99, phage Ecoli inh 16, E coli growth-1 32 | AddAB confirm 92 | RecBCD counter 12 | bact viab count 57 | RecBCD conf inactive | Ecoli viability inactive | AddAB phage OD 98
O=C(C(=O)c1cc(Br)ccc1O)c1cc(Br)ccc1O	phage Ecoli inh 13, E coli growth-2 0.17 (no result: AddAB inh, E coli growth-1) | RecBCD conf 13 | Ecoli viability inactive | AddAB phage OD inactive
COC(=O)C1=C(C)N(Cc2ccccc2)C(=NCCCCO)NC1c1ccccc1 (configuration not stated)	none (no result: AddAB inh, phage Ecoli inh, Tat export inh, E coli growth-1)
N#Cc1ccc(C=NN=C(N)N)cc1	none (no result: AddAB inh, phage Ecoli inh, Tat export inh, E coli growth-1)
c1ccc2cc(CCOC3CCCCO3)ncc2c1 (configuration not stated)	none (no result: AddAB inh, phage Ecoli inh, Tat export inh, E coli growth-1)
Nc1nc(N)c2cc(S(=O)(=O)c3ccc4ccccc4c3)ccc2n1	phage Ecoli inh 28.4 (no result: AddAB inh, Tat export inh, E coli growth-1, E coli growth-2) | RecBCD conf 101.4 | Ecoli viability 99.2 | AddAB phage OD 101.0
O=C(O)c1ccc(C=NNC(=O)C2CC2(c2ccccc2)c2ccccc2)cc1 (configuration not stated)	none (no result: AddAB inh, phage Ecoli inh, Tat export inh, E coli growth-1)
O=C(CNc1cccc([N+](=O)[O-])c1)N/N=C/c1ccc([N+](=O)[O-])o1	AddAB inh 82, phage Ecoli inh 18, E coli growth-1 33 (no result: E coli growth-2) | AddAB confirm 102 | RecBCD counter 16 | bact viab count 60 | RecBCD conf 14 | Ecoli viability inactive | AddAB phage OD 66
O=C(Nc1ccc(Cl)cc1)Nc1ccc(S(=O)(=O)Nc2ncccn2)cc1	none
CCOc1ccc(NC(=S)NCc2nc3ccccc3[nH]2)cc1	AddAB inh 20, phage Ecoli inh 20, E coli growth-1 16 | AddAB confirm 32 | RecBCD counter 19 | bact viab count inactive | RecBCD conf 17 | Ecoli viability inactive | AddAB phage OD 29
